{"source": "PubChem BioAssay", "note": "Values without a mark were called inactive. Calls of active or inactive are those of the source. How the calls were made is not given here.", "data": [{"target": "L-lactate dehydrogenase (Plasmodium falciparum (isolate CDC / Honduras)) (UniProt Q27743)", "sequence (Q27743 whole entry, looked up)": "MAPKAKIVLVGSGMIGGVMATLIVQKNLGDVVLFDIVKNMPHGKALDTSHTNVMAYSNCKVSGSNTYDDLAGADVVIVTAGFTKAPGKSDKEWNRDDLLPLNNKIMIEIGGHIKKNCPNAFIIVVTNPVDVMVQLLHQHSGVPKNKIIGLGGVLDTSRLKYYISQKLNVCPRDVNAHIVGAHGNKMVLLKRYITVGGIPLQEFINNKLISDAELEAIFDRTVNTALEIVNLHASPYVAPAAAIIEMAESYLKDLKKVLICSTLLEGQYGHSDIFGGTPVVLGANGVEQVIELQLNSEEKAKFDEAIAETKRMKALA", "assay": "PfLDH activity inhibition – cell lysate, 3D7 strain, counter-screen for P. falciparum growth inhibition project (AID 2304);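 further: 0% = vehicle and 100% = reference inhibitor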", "conditions": "P. falciparum 3D7 crude extract, LDH APAD/NBT absorbance; at 2 µM; active compounds read high", "units": {"inhibition": "%"}, "values": [{"smiles": "CN1CCN(CCCN(Cc2ccc(-c3ccc(CNCc4ccc5c(c4)OCO5)cc3)cc2)C(=O)Nc2ccccc2)CC1", "inhibition": -3}, {"smiles": "O=[N+]([O-])c1cccc(Nc2nccc(-c3cnn4ncccc34)n2)c1", "inhibition": -1}, {"smiles": "COc1ccc(C(=O)N[C@@H](CC(C)C)C(=O)N[C@H](/C=N/NC(=O)c2ccccc2)CCc2ccccc2)cc1OCCN1CCOCC1", "inhibition": 1}, {"smiles": "CC(C)CCNCc1c(O)ccc2ccccc12", "inhibition": 2}, {"smiles": "Cc1ccc(/C=C/C(=O)N2CCC(CCN3CCC(c4c[nH]c5ccccc45)CC3)CC2)cc1C", "inhibition": -2}]}, {"system": "not listed separately", "assay": "inhibition of 3D7 malaria parasite growth – strain 3D7 (AID 2306);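 further: 0% = DMSO wells and 100% = chloroquine plus artemisinin control wells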", "conditions": "P. falciparum 3D7 erythrocytic growth, LDH absorbance, 72 h; at 2 µM; active compounds read high", "values": [{"smiles": "Cc1cccc2[nH]c(-c3cccc(-c4cccc(CN5CCN(c6ccc(C#N)cn6)CC5)c4)c3)nc12", "growth inhibition": "94% (active)"}, {"smiles": "C[C@H](Cc1ccc(OCCCCCCOc2ccc(C[C@@H](C)NC[C@H](O)c3cccc(Cl)c3)cc2)cc1)NC[C@H](O)c1cccc(Cl)c1", "growth inhibition": "99% (active)"}, {"smiles": "COc1ccc(-n2ccnc2SCC(=O)Nc2cc(Cl)ccc2OC)c(OC)c1", "growth inhibition": "96% (active)"}, {"smiles": "COc1ccccc1C1CCN(CCCCNC(=O)c2ccc(NC(=O)c3ccc(Cl)cc3)cc2)CC1", "growth inhibition": "95% (active)"}, {"smiles": "COc1ccccc1CNc1ncc(-c2ccsc2)c(-c2nccs2)n1", "growth inhibition": "91% (active)"}, {"smiles": "COc1ccc2c(NN=Cc3ccc(N(C)C)cc3)ccnc2c1", "growth inhibition": "102% (active)"}, {"smiles": "NC1CCCN(Cc2cccc(-c3ccc(-c4nc5ccccc5[nH]4)s3)c2)C1", "note": "(stereo not given)", "growth inhibition": "98% (active)"}, {"smiles": "COc1cc2c(cc1C(F)(F)F)N(C(=O)Nc1cc(OC(F)(F)F)cc(-c3cccnc3)c1)CC2", "growth inhibition": "100% (active)"}, {"smiles": "O=C(Cc1cnc[nH]1)Nc1ccc(-c2cccc(-c3nc4ccc(C(F)(F)F)cc4[nH]3)c2)cc1", "growth inhibition": "101% (active)"}, {"smiles": "CCCOc1ccc(CCCON2C(N)=NC(N)=NC2(C)C)cc1", "growth inhibition": "95% (active)"}, {"smiles": "CC(C)(C)NCCN(Cc1ccc(-c2ccc(C(F)(F)F)cc2)cc1)C(=O)Cn1c(CCc2cccc(F)c2F)nc(=O)c2ccccc21", "growth inhibition": "99% (active)"}, {"smiles": "CC1(C)N=C(N)N=C(N)N1OCCNCc1ccc(Cl)cc1", "growth inhibition": "95% (active)"}, {"smiles": "Cc1ccc(C2=NNC3(S2)C(=O)Nc2ccc(C)cc23)cc1", "note": "(stereo not given)", "growth inhibition": "95% (active)"}, {"smiles": "CCc1ccc(N2C(=O)C3C(Cc4ccc(OC(C)(C)C)cc4)NC4(C(=O)N(Cc5ccccc5)c5ccc(F)cc54)C3C2=O)cc1", "note": "(stereo not given)", "growth inhibition": "96% (active)"}, {"smiles": "CCNc1cc(C(=O)N[C@@H](Cc2ccc(Cl)cc2)[C@H](O)CNC2CCCCC2)cc(N2CCCCS2(=O)=O)c1", "growth inhibition": "98% (active)"}, {"smiles": "CC(C)[C@H](NC(=O)NC1CCC(CCN2[C@@H]3CC[C@H]2CC(OC(=O)C(CO)c2ccccc2)C3)CC1)C(O)(c1ccccc1)c1ccccc1", "note": "(stereo not given in full)", "growth inhibition": "90% (active)"}, {"smiles": "CC(C)N1CCC(N(Cc2ccc(-c3ccc(C(F)(F)F)cc3)cc2)C(=O)Cn2c(CCc3cccc(F)c3F)cc(=O)c3c2CCC3)CC1", "growth inhibition": "100% (active)"}, {"smiles": "c1ccc(Nc2nc(-c3ccccn3)cs2)nc1", "growth inhibition": "87% (active)"}, {"smiles": "CCOC(=O)NC1=NC(C)(C)N(OCc2ccc(Cl)c(Cl)c2)C(N)=N1", "growth inhibition": "96% (active)"}, {"smiles": "CCn1c(SCC(=O)Nc2cc(C(F)(F)F)ccc2Cl)nc2ccccc2c1=O", "growth inhibition": "93% (active)"}, {"smiles": "COc1cc(NC(=O)/C=C/c2cccc3ccoc23)ccc1OCCN(C(C)C)C(C)C", "growth inhibition": "90% (active)"}, {"smiles": "COc1ccc(OCCCN2CCN(CC(c3ccc(F)cc3)N3CCN(C(C)C)CC3)CC2)c2ccccc12", "note": "(stereo not given)", "growth inhibition": "100% (active)"}, {"smiles": "Cc1cccc(Nc2nccc(NCC(O)c3cccc(C(F)(F)F)c3)n2)c1", "note": "(stereo not given)", "growth inhibition": "100% (active)"}, {"smiles": "Cc1cccc2[nH]c(-c3ccc(-c4ccc(NC(=O)C(=O)c5cccn5C)cc4)cc3)nc12", "growth inhibition": "95% (active)"}, {"smiles": "CC(C)NCc1ccc(-c2cccc(-c3nc4ccccc4[nH]3)c2)cc1", "growth inhibition": "101% (active)"}, {"smiles": "Cc1cccc2[nH]c(-c3ccc(-c4cccc(CN5CCN(c6ccncc6)CC5)c4)cc3)nc12", "growth inhibition": "101% (active)"}, {"smiles": "CC(C)CN1CCCN(Cc2cccc(NC(=O)c3cc4ccccc4s3)c2)CC1", "growth inhibition": "87% (active)"}, {"smiles": "Cc1cc(NCCCCCCN)nc(Nc2ccc(Cl)cc2)n1", "growth inhibition": "100% (active)"}, {"smiles": "CCCCCCCN1CC[C@@H](CCCc2ccnc3ccc(OCCCCN=C(N)NO)cc23)[C@@H](CC)C1", "growth inhibition": "90% (active)"}, {"smiles": "COc1cc(CCN(C)Cc2ccc(OC)c(OC)c2)ccc1NC(=O)c1cccc2c(=O)c3cccc(F)c3[nH]c12", "growth inhibition": "102% (active)"}, {"smiles": "COc1ccc2nccc([C@@H](O)CN3CCC(NC[C@H](Cc4ccccc4)NC(=O)OC(C)(C)C)CC3)c2c1", "growth inhibition": "98% (active)"}, {"smiles": "CC(=O)NCCNc1nccc(N2CCc3ncnc(Nc4ccc(OCc5cccc(F)c5)c(Cl)c4)c3C2)n1", "growth inhibition": "100% (active)"}, {"smiles": "Cc1cc(N)c2cc(NC(=O)CCC(=O)Nc3ccc4nc(C)cc(N)c4c3)ccc2n1", "growth inhibition": "85% (active)"}, {"smiles": "COc1cc(CNCCC(C)C)ccc1OCc1cccc(COc2ccc(CNCCC(C)C)cc2OC)c1", "growth inhibition": "99% (active)"}, {"smiles": "O=C(/C=C/c1ccc(Cl)c(Cl)c1)NCCCCCCN1CCCN(C(=O)Nc2ccc(C(F)(F)F)cc2)CC1", "growth inhibition": "100% (active)"}, {"smiles": "CN1CCN(CCCN(Cc2ccc(-c3ccc(CNCc4ccc5c(c4)OCO5)cc3)cc2)C(=O)Nc2ccccc2)CC1", "growth inhibition": "94% (active)"}, {"smiles": "O=[N+]([O-])c1cccc(Nc2nccc(-c3cnn4ncccc34)n2)c1", "growth inhibition": "87% (active)"}, {"smiles": "COc1ccc(C(=O)N[C@@H](CC(C)C)C(=O)N[C@H](/C=N/NC(=O)c2ccccc2)CCc2ccccc2)cc1OCCN1CCOCC1", "growth inhibition": "96% (active)"}, {"smiles": "CC(C)CCNCc1c(O)ccc2ccccc12", "growth inhibition": "95% (active)"}, {"smiles": "Cc1ccc(/C=C/C(=O)N2CCC(CCN3CCC(c4c[nH]c5ccccc45)CC3)CC2)cc1C", "growth inhibition": "94% (active)"}]}]}
